Assay outcomes (PubChem)
Only some compounds are listed: those with a hit (about 10% of all), similar ones and a draw of the others.
NPR1 antag = Natriuretic polypeptide receptor (hNpr1) antagonism - Primary qHTS; HEK293 hNpr1 GloSensor cGMP, ANP-stimulated luminescence; Atrial natriuretic peptide receptor 1 (Homo sapiens), P16066; 76,000 tested, 1.6% active; Potency, µM (series often up to 46.3 µM), inactives show at the top dose activity change, negative = inhibition, hits mostly inhibitors; calls by dose curve; further: nearly all actives have a fitted effect of over 60% in size
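HEK293 cells stably expressing human Npr1 and cGMP GloSensor pGS-40F, loaded 2 h with 2% GloSensor reagent, given compound 30 min at room temperature. Luminescence read before and 20 min after 0.1 nM hNppA.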
GPT2 inhibitor = Primary qHTS assay for inhibitors of Glutamate pyruvate transaminase 2 (GPT2); Alanine aminotransferase 2 (Homo sapiens), Q8TD30; Recombinant GPT2, coupled pyruvate oxidase/HRP Amplex Red fluorescence; Potency, µM (titrated, usually from 57.7 µM), without a hit: at the top dose activity change, negative = inhibition, actives largely listed as inhibitors; 100,000 tested, 0.25% active; further: nearly all actives have a fitted effect of over 60% in size
Target sequence (Q8TD30 whole entry, looked up): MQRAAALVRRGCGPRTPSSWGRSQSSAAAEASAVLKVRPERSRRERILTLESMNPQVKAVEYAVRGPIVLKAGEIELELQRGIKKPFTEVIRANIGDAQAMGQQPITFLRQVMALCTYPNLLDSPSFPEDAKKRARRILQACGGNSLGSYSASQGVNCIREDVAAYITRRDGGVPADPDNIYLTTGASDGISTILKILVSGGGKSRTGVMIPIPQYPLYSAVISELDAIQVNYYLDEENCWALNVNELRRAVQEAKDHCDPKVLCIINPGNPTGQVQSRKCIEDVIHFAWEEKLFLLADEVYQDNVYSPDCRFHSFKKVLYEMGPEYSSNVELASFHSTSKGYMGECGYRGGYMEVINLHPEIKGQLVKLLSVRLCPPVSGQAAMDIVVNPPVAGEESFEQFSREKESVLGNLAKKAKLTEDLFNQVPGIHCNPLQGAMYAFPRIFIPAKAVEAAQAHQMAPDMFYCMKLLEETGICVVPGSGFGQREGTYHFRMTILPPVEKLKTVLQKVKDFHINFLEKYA
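Fluorescence of coupled pyruvate oxidase/HRP/Amplex Red system (50uM Amplex, 30 min, dark) reports pyruvate formed by GPT2. Enzyme reaction: 10ng/uL GPT2, 2mM L-alanine, 250uM a-KG, 30 min room temperature, pH 7.5; 50uM AOA control.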
FLuc inh = Firefly luciferase inhibition profiling of diverse chemical library using quantitative high-throughput screening | purified P. pyralis luciferase, luminescence, biochemical | Potency, µM (doses to about 115 µM), actives largely listed as inhibitors | 76,000 tested, 2.5% active | AID 1347043, 2019; further: nearly all actives have a fitted effect of over 65% in size
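Purified 10nM P. pyralis luciferase with 10uM D-luciferin and 10uM ATP in 50mM Tris acetate pH 7.5, 10mM Mg acetate, 0.01% Tween-20, 0.05% BSA. qHTS titration; luminescence read by CCD imager.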
NIH3T3 tox = Cytotoxic Profiling in NIH 3T3 Cell Line of Diverse Libraries Using Quantitative High-Throughput Screening. 94,000 tested, 4.3% active. NIH 3T3 viability, CellTiter-Glo ATP luminescence, 48-72 h. Potency, µM (highest dose often 96.7 µM), for inactives: at the highest dose activity change, negative = cytotoxicity, actives largely listed as inhibitors; further: nearly all actives have a fitted effect of over 55% in size
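NIH 3T3 cells at 400 cells/well received 23 nL of compound by pintool and were incubated 48 or 72 h at 37 °C. Viability was read as ATP-coupled CellTiter-Glo luminescence.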
HEK293 tox = Cytotoxic Profiling in HEK 293 Cell Line of Diverse Libraries Using Quantitative High-Throughput Screening | 94,000 tested, 6.6% active | HEK 293 viability, ATP luminescence (CellTiter-Glo), 48-72 h | AID 1345083, 2018 | Potency, µM (series often up to 115 µM), inactives show at the top dose activity change, negative = cytotoxicity, actives largely listed as inhibitors; further: nearly all actives have a fitted effect of over 60% in size
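Pintool-delivered compounds were incubated with HEK 293 cells (250 cells/well) at 37 degree Celsius for 48 or 72 hr. ATP-dependent luminescence (CellTiter-Glo) then reported remaining viable cells.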
* = called active by the depositor; i = inactive; u = inconclusive; x = no result shown; ! = not active in a repeat; [ ] = dose if it differs, or a comment. Unless noted, the call rests on the fitted dose curve; in most records, active means well fitted curve in the direction sought with a large enough effect; inconclusive means small, poorly fitted or top-dose-only effect, or another doubt; inactive means no such curve, though single readings can be large; an effect the other way counts as inactive or inconclusive. On the % scale 0 is the no-effect control and ±100 the full control effect; potency means the concentration at half of the fitted maximal effect.

SMILES | NPR1 antag | GPT2 inhibitor | FLuc inh | NIH3T3 tox | HEK293 tox
O=C1NC2(CCN(C(=O)Cc3ccccc3)C2)OCc2ccccc21 (configuration not stated) | 14%[70.6 µM] | i | i | -29%[138 µM] | 100µM*
O=C(CN1CC2CC(C1)[C@H]1CCCC(=O)N1C2)N1CCOCC1 (some centres not stated) | 2% | i | i | -7% | -3%
Cc1ccc(OCc2nc(C3CN(C(=O)Cc4ccsc4)C3)no2)cc1 | -18% | -2% | i | u | 89µM*
CN1CCN(CCNC(=O)c2ccc(-c3ccc(N4CCCCCC4)nc3)cc2)CC1 | -17% | i | i | 14µM* | 25µM*
COC(=O)c1sccc1S(=O)(=O)N[C@H]1C[C@@H](C(=O)OC)N(C)C1 | -7% | 3%[11.5 µM] | i | -8% | 0%
N#Cc1cccc(CN2CCCCC23Cc2ccccc2CNC3=O)c1 (configuration not stated) | x | i | x | -17% | u
CN1C[C@@H](NC(=O)Nc2ccc(F)cc2F)C[C@H]1c1nc(-c2ccccc2)no1 | u | -12%[88.5 µM] | i | -23%[174 µM] | 63µM*
CC1(C(=O)NC2CC2)CCCc2cnc(Nc3ccccc3)nc21 (configuration not stated) | 1%[70.6 µM] | i | i | -26%[138 µM] | u
N#Cc1ccc(CN2C[C@@H](COCC(N)=O)[C@H](c3ccncc3)C2)cc1 | -11% | -5% | i | -15% | 89µM*
Cc1noc(C)c1-c1cc(-c2cccc3cc[nH]c23)cn2cncc12 | u | -30%[88.5 µM] | i | 28µM* | u
COCc1nc(-c2ccc(OC3CN(C(=O)C(C)Oc4ccccc4)C3)cc2)no1 (configuration not stated) | u | 2% | i | u | 40µM*
O=C(NCCN1CCOCC1)[C@H]1C[C@@H](O)[C@H](O)[C@@H]2N=C(Nc3ccc(-n4cccn4)cc3)S[C@@H]21 | 0% | i | 35µM* | -16% | -18%
COc1ccc(NC(=O)O[C@@H]2CO[C@H]3[C@@H]2OC[C@@H]3NS(=O)(=O)c2ccc(Cl)cc2)cc1 | -7% | 2% | u | u | -19%
Cc1ccccc1S(=O)(=O)NCC1Cn2cccc2C(=O)N1C (configuration not stated) | 5% | -2% | i | u | u
CC(C)(C)C(=O)N1CCC(c2nn(-c3ccccc3)c(=O)[nH]2)CC1 | 0%[70.6 µM] | 1%[88.5 µM] | 50µM* | -10%[138 µM] | u
CCCc1noc(-c2cccn3c(CNC(=O)CCc4ccccc4)nnc23)n1 | -14% | u | i | -15% | 3%
Cc1nn(-c2ccc(C(C)(C)C)cc2)c(C)c1[C@@H]1C=C[C@@H](NC(=O)Nc2ccccc2)C1 | -21%[70.6 µM] | -3%[88.5 µM] | i | u | u
COc1cccc(-c2cc(C(=O)NCC(=O)c3ccccc3)c3cnn(C)c3n2)c1 | x | x | x | -29% | -19%
O=C(NCCOc1ccccc1)c1nc2c(o1)CCN(Cc1ccc3[nH]ccc3c1)CC2 | u | -10%[88.5 µM] | i | u | 71µM*
Cc1ccc(Nc2ccnc(N3CCCC(C(=O)NCC(F)F)C3)n2)cc1 (configuration not stated) | x | i | x | 40µM* | 45µM*
Cc1ccc(-c2cn3c(n2)N(C(=O)c2cnn4cccnc24)CCC3)cc1 | -2% | i | i | i | 79µM*
Cc1nc2c(c(-c3ccc(O)cc3)n1)CN(CC1CC1)CCC2 | 2%[70.6 µM] | 0%[88.5 µM] | i | -29%[138 µM] | -15%[172 µM]
Cc1ccc(-c2cccc(CN3CCCC3C(=O)N3CCC(C#N)CC3)c2)cc1Cl (configuration not stated) | x | x | x | 32µM* | 40µM*
O=C(CCC1CCN(C(=O)c2ccccc2)CC1)N1CCC(Cc2ccccc2)CC1 | -28% | -5% | i | u | u
CCOc1ccccc1CNC(=O)[C@H]1CCC[C@H]1NC(=O)c1ccc(OC)cc1 | 8% | 2% | i | -16% | -3%
SMILES | NPR1 antag | GPT2 inhibitor | FLuc inh | NIH3T3 tox | HEK293 tox
COc1ccccc1-c1csc(CN2CC(C)(NC(=O)C3CC3)C2)n1 | -1%[70.6 µM] | -3%[88.5 µM] | i | -26%[138 µM] | u
O=C(Cc1cccc(F)c1)NCC(=O)N1CCCCCNC(=O)CC1c1ccccc1 (configuration not stated) | 2% | i | i | i | -2%
O=C(c1ccc2nc[nH]c2c1)N1CCCC2(C1)Nc1cccnc1NC2=NC1CCCC1 (configuration not stated) | 3% | -7% | i | 3% | 1%
CC(=O)Nc1ccc(CN2CCCCC23Cc2ccccc2CN(C(=O)C(C)C)C3)cc1 (configuration not stated) | x | i | x | -4% | u
Cc1ccc(Nc2ccnc(N3CCCC(C(=O)NCCc4ccc(F)cc4)C3)n2)cc1 (configuration not stated) | x | i | x | 32µM* | 32µM*
CC1(C)CCC2=C(O1)c1ccccc1C(=O)C2=O | x | 3.4µM*! | x | x | x
COc1ccc(NC(=O)c2cc3n(n2)CC(c2ccc4c(c2)OCO4)OC3)cc1OC (configuration not stated) | -17% | i | i | -11% | u
COc1cc(CN(C)C(=O)c2c(C)noc2-c2ccc(C(C)(C)C)cc2)cc(OC)c1OC | -20% | -11% | i | u | 40µM*
O=C(NCc1cccnc1)c1cc(-c2ccccc2F)cc2c1OCCN2Cc1cccnc1 | -22% | u | i | u | u
CN(C)c1ccc(CN2Cc3[nH]cnc3C[C@H]2c2nc(-c3ccccc3)no2)cc1 | -4%[70.6 µM] | -17%[88.5 µM] | 40µM* | u | u
CC1=C[C@@H](CNC(=O)C2CC2)[C@H](C(C)C)C[C@H]1Cc1nnc(-c2cncn2C)o1 | 5%[70.6 µM] | 3%[88.5 µM] | i | u | u
Cc1ccc([S+](=O)([O-])N2CCC(c3nn(Cc4ccccc4)c(=O)[nH]3)CC2)cc1 | -13% | 1% | i | -5% | 0%
